Laboratory results taken from PubChem BioAssay AID1645854 (Buhrlage Lab, Dana-Farber Cancer Institute and Novartis …, 2021).
Hit rate of the full screen: of about 47,000 compounds, about 140 (0.3%) were called active. What follows is part of a selection rich in actives, with near analogues and random picks from the rest. A number with no mark means an inactive call. Cut-off read from the data, not from the text of the source: active = inhibition above about 30%; inactive = the rest.

What follows are compounds tested against Ubiquitin carboxyl-terminal hydrolase 7 (Homo sapiens) (UniProt Q93009) (assay: inhibitors of human USP7 deubiquitinase (AID 1645854)). Settings: purified USP7, Ub-rhodamine cleavage fluorescence; at 20 µM; active compounds read high.
Ubiquitin carboxyl-terminal hydrolase 7 (Homo sapiens), sequence (Q93009 whole entry, looked up): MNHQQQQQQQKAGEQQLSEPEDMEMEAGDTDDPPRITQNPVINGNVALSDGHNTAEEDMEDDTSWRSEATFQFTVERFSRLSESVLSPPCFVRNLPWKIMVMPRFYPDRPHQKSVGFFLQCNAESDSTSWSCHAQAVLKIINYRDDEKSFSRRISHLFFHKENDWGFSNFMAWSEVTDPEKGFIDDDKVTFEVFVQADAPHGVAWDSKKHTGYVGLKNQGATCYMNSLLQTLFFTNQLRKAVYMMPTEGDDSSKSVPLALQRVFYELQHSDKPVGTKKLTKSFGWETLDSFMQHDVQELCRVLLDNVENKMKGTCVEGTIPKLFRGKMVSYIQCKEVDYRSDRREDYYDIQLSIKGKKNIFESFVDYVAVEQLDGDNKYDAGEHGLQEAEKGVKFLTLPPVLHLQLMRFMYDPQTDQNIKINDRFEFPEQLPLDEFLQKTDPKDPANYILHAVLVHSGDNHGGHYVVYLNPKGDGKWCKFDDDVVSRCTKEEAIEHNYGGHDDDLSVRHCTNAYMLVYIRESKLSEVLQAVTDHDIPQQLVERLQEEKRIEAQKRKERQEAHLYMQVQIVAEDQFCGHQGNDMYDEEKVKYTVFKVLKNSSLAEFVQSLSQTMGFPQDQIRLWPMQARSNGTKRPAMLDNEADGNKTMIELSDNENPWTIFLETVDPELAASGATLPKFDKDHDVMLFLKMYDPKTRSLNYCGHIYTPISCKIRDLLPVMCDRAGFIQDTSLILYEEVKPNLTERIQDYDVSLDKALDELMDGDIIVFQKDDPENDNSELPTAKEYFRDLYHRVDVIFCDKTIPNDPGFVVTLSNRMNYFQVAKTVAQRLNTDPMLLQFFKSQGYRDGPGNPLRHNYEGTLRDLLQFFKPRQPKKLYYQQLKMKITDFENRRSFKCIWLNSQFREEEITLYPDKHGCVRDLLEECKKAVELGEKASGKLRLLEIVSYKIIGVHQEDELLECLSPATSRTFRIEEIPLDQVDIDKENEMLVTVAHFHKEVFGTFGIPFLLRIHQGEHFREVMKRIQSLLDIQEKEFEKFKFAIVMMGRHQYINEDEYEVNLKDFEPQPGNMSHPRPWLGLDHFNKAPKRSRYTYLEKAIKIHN

Point of comparison: `COc1ccc(-c2nc3ccccc3c3nnc(SCC(N)=O)n23)cc1`, inhibition 6.48%. Against it:
- COc1cc2c(c(OC)c1OC)-c1ccc(N3CCN(Cc4ccccc4)CC3)c(=O)cc1[C@@H](NC(C)=O)CC2 — lower, -1.92%
- C=C1CCC2[C@](C)(CCC[C@]2(C)C(=O)OC)[C@H]1CCc1ccoc1CNCC(=O)O (stereo not given in full) — lower, 1.95%
- C=C1CCC2[C@](C)(CCC[C@]2(C)C(=O)OC)[C@H]1CCc1ccoc1C[N+](C)(C)Cc1ccccc1 (stereo not given in full) — higher, 19.4%
- CCc1cc(C(=O)NC2CC(C)(C)Cc3nc(N4CCCC4)ncc32)no1 (stereo not given) — lower, -17.3%
- Cc1ccc(-c2cn3ccn(-c4ccc(C)cc4C)c(=O)c3n2)cc1 — lower, 6.15%
- CC(C)CN1[C@H]2CCN(C(=O)c3cccn3C)CC[C@@H]2Oc2ccccc2S1(=O)=O — lower, -3.56%
- Cn1cc(C2=CCN(S(=O)(=O)c3cccc4cccnc34)CC2)c2cccnc21 — lower, -2.34%
- Cc1nnc(C(=O)Nc2ccc(C(=O)NCc3ccccc3C)cc2)s1 — lower, 6.22%
- O=C(Nc1nc(-c2ccc3c(c2)CCN3C(=O)c2ccccc2F)cs1)c1cccnc1 — higher, 26.5%
- CCS(=O)(=O)c1cccc(C(=O)Nc2c(C(N)=O)oc3ccccc23)c1 — lower, 1.8%
- CN1CCN(c2ccc(CNS(=O)(=O)c3cccc(F)c3)cc2)CC1 — lower, 3.64%
- COc1ccccc1CNc1ccc2c(cc1=O)[C@@H](NC(C)=O)CCc1cc(OC)c(OC)c(OC)c1-2 — lower, -13.3%
- CCS(=O)(=O)N1CCC(c2nc(C)c(-c3ccnc(C)n3)s2)CC1 — lower, 3.86%
- C=C1Nc2ccccc2C(=O)N1c1cccc(NC(=O)c2ccc(F)cc2)c1 — lower, 1.49%
- O=C(CCc1nc(-c2cccnc2)no1)Nc1cc(Cl)ccc1O — lower, -16.2%
- CC(C)Cc1nnc(NC(=O)c2cc(=O)[nH]c3ccccc23)s1 — lower, -0.0201%
- COc1cc(C(=O)N[C@@H]2C(=O)Nc3c(c(C)nn3C)[C@H]2c2cccc(Cl)c2)cc(OC)c1OC — lower, -9.37%
- CN1C(=O)C2CCCCN2c2ccc(C(=O)NC3CCCC3)cc21 (stereo not given) — lower, -1.37%
- O=C(CCc1ccccc1)N1C[C@@H]2OCC(=O)N(C3CCOCC3)[C@H]2C1 — higher, 10.2%
- C[C@H](NC(=O)[C@@H]1Cc2c([nH]c3ccccc23)C2c3ccccc3C(=O)N21)C(=O)NC1CC1 (stereo not given in full) — lower, -18.8%
- CC(/C=C/C(=O)NO)=C\C(C)C(=O)c1ccc(N(C)C)cc1 (stereo not given) — lower, -1.05%
- CC1(C)CCc2c(cc(OCC(=O)NCC(=O)O)c3c4c(c(=O)oc23)CCC4)O1 — higher, 8.33%
- CCCc1cc(=O)oc2cc(OCC(=O)NCc3ccc(OC)cc3)ccc12 — lower, 1.51%
- CCCCCCSc1ncnc2c1sc1nc(-c3ccccc3)c3c(c12)CC(C)(C)OC3 — lower, 1.19%
- CSc1ncnc2c1sc1nc(-c3ccccc3)c3c(c12)CC(C)(C)OC3 — lower, 4.67%
- COCCN1C(=O)Cc2c(C)nc(C3(C)CCCN(c4ccnc(C)n4)C3)nc21 (stereo not given) — lower, -0.762%
- Cc1cc(-c2cnc(C)nc2C2CCN(C(=O)Cc3ccccc3F)CC2)on1 — lower, 0.853%
- COc1cccc(CN2CCCC2c2noc(C3CC3)n2)c1 (stereo not given) — lower, 0.378%
- COc1ccccc1CN1C[C@@H]2C[C@@H](O)CN2C[C@@H]1Cc1ccccc1 — lower, -13%
- COc1ccc(-c2nnc(-c3ccccc3)o2)cc1S(=O)(=O)N1CCc2ccccc2C1 — higher, 8.25%
- COc1ccc(-c2nonc2NC(=O)Cc2ccccc2)cc1OC — lower, -0.82%
- CNc1nc(C2CCN(C(=O)c3ccc4c(c3)OCCO4)C2)nc2c1CN(C)CC2 (stereo not given) — lower, -10.6%
- O=C(COc1ccccc1-c1nnc(-c2ccccc2)o1)Nc1cc(F)ccc1F — lower, 5.06%
- COc1ccc(-c2cnc(N(C)C)nc2C2CCCCN2)cc1 (stereo not given) — lower, -4.92%
- CC(=O)N1CCC(NC2(Cc3cc(C(C)(C)C)on3)COC2)CC1 — lower, 0.342%
- CCOC(=O)Nc1cc(C)nn1-c1ncnc2c1cnn2-c1ccc(F)cc1 — lower, 0.0906%
- Cc1ccc(S(=O)(=O)N2CCN(C(=O)CN3CCc4ccccc43)CC2)cc1 — lower, -5.22%
- CCOc1ccccc1C1C2=C(CC(C)(C)CC2=O)Nc2ccccc2N1C(=O)c1ccccc1 (stereo not given) — lower, -4.8%
- COc1ccc(CC(=O)N2CCCCC2c2ccc3c(=O)n(C)c(=O)n(C)c3n2)cc1 (stereo not given) — lower, 0.092%
- O=C(NCc1ccc(Cl)cc1)C1CCN(c2nccn3nc(-c4ccccc4)cc23)CC1 — lower, -35.4%
- O=C(CN1CCCCC1)N[C@@H]1C[C@H]2Oc3ccccc3N[C@H]2[C@@H]1O — lower, 3.93%
- O=C(C1CCNCC1)N1CCN(c2ccccc2F)CC1 — lower, 1.05%
- COc1ccccc1NC(=O)CSc1nc2ccccc2n1S(=O)(=O)c1ccc(Br)cc1 — lower, -6.03%
- CC(C)NC(=O)N1CC[C@H]2COC(=O)N(Cc3ccccc3)[C@@H]2C1 — lower, 3.45%
- C/C=C(\C)C(=O)C(C)C1=CC(=O)C2=C(O[C@]3(C)CC[C@@H]4O[C@H](C(C)(C)O)CC[C@@]4(C)[C@@H]3C2)C1=O (stereo not given in full) — lower, -44.6%
- COc1ccc(C(=O)NC(C(=O)OCC(=O)c2ccc(C)cc2)C(C)C)cc1OC (stereo not given) — lower, 3.56%
- COc1cccc(CC(NC(C)=O)C(=O)NC2CCN(C(=O)C3CCCCC3)CC2)c1 (stereo not given) — lower, 5.13%
- O=C1[C@H]2Cc3c([nH]c4ccccc34)CN2C(=O)CN1CC(O)c1ccccc1 (stereo not given in full) — lower, -145%
- Cc1cc(CN2CCN(S(C)(=O)=O)CC(C(=O)N(C)C)C2)no1 (stereo not given) — lower, 0.0126%
- COc1ccccc1NS(=O)(=O)c1ccc2c(c1)C(=O)N(C)c1ncccc1O2 — lower, 2.84%
- Cc1nn(Cc2ccccc2)c(C)c1C(=O)NS(=O)(=O)c1ccccc1Cl — lower, 1.27%
- Cc1cc(C(=O)N2CCCC2c2ccccc2C)on1 (stereo not given) — lower, 0.669%
- O=C(c1cc(=O)[nH]c2ccccc12)N1CCN(Cc2cn3ccccc3n2)CC1 — lower, -8.75%
- COc1ccc(C2CC(=O)n3nc(-c4cccc(C)c4)nc3S2)cc1 (stereo not given) — lower, 0.741%
- COC(=O)c1ccccc1NC(=O)c1nc(-c2ccccc2)oc1C — lower, -0.0638%
- O=C(CSc1ncnc2c1sc1cccc(F)c12)N1CCCCCC1 — lower, -136%
- COc1cccc(N2CCN(C(=O)Nc3ccc4c(c3)NC(=O)CO4)CC2)c1 — lower, 3.68%
- O=S(=O)(c1cc(-c2noc(C3CC3)n2)cs1)N1CCc2ccccc21 — higher, 7.51%
- Cc1ccc(C)c(N(C)C(=O)c2cccc3c2SCCC3=O)c1 — lower, -2.51%
- Cn1cncc1-c1cncc(CC2CCCN(S(C)(=O)=O)C2)n1 (stereo not given) — lower, 0.0473%
- O=C(O)COc1cc(O)c2c(=O)cc(-c3ccccc3)oc2c1 — lower, -6.31%
- Cc1csc(C2(NC(=O)Cc3cc(C)on3)CCCC2)n1 — lower, -8.11%
- COC(=O)c1c(C)[nH]c(C(=O)C(C)OC(=O)c2cccc(F)c2)c1C (stereo not given) — lower, -2.46%
- CCc1ccc(-n2c(=O)c3ccccc3n(CC(=O)NCCC3=CCCCC3)c2=O)cc1 — higher, 8.71%
- CCOC(=O)C1(C)C=C(Nc2ccc(C(=O)O)c(O)c2)C(=O)N1c1ccccc1 (stereo not given) — lower, -4.45%
- CC(=O)NC(Cc1ccccc1F)C(=O)NC1CCN(C(=O)C2CC2)CC1 (stereo not given) — lower, 1.1%
- O=C(c1cccc(F)c1)N1CCN(Cc2cc(=O)c3ccccc3[nH]2)CC1 — lower, 2.84%
- Cc1cccc(NC(=O)Cc2nc(C)c(C(=O)NC3CC3)s2)c1C — lower, -0.0337%
- O=C(CC1(O)C(=O)N(CCc2ccccc2)c2ccc(Cl)cc21)c1ccc2c(c1)OCCO2 (stereo not given) — lower, 5.91%
- Cc1cc(C)nc(SCc2nnc(Nc3ccccc3)s2)n1 — lower, 0.95%
- CCc1ccc(C(=O)COc2ncnc3scc(-c4ccccc4)c23)cc1 — lower, 4.6%
- O=C(COc1cccc2ccc(N3CCC(Cc4ccccc4)CC3)nc12)Nc1cccc(F)c1 — lower, 5.1%
- Cn1c(CNC(=O)c2cn3ccccc3n2)nc2ccccc21 — lower, -4.22%
- COc1ccc(C(=O)Nc2ccccc2N2CCOCC2)cc1S(=O)(=O)N(C)Cc1ccccc1 — lower, 2.61%
- COc1cc2c(cc1OC)-c1cc(NCc3ccccc3)nc(=O)n1CC2 — lower, -10.1%
- CC1(C)C(=O)Nc2ccc(S(=O)(=O)NCc3ccc(F)cc3)cc21 — lower, 1.68%
- Cc1cn(C)c(C2CCCN2C(=O)c2cc(C)nc3onc(C)c23)n1 (stereo not given) — lower, -2.53%
- Cc1cccc(NC(=O)CCc2nnc3ccc(NCc4ccc5c(c4)OCO5)nn23)n1 — lower, -2.6%
- Cn1c(=O)n(C2CCN(CCc3ccccc3)CC2)c2ncncc21 — lower, 2.05%
- Cc1ccc(C(=O)N2CC(=O)N(Cc3ccc(Cl)cc3)CC(O)C2)cc1 (stereo not given) — lower, -42.1%
- Cc1nnc(-c2cnn(C)c2N)n1CC1CCCO1 (stereo not given) — lower, -0.964%
- CCOC(=O)c1noc2nc(C)n(Cc3nc(-c4ccccc4)oc3C)c(=O)c12 — lower, 1.79%

`C=C1CCC2[C@](C)(CCC[C@]2(C)C(=O)OC)[C@H]1CCc1ccoc1/C=C/C(=O)O` (stereo not given in full) was tested, and the inhibition was 37.2% (active).
For `CC1(C)Cc2c(c(-c3ccco3)nc3sc4c(SCCCc5ccccc5)ncnc4c23)CO1`, the inhibition was 56.7% (active).
